# Source: PubChem BioAssay AID2546 (National Center for Advancing Translational Sciences (NCATS), 2010)
# About 11,000 (3.5%) of roughly 310,000 compounds were called active. Where a call stands in place of a potency, no number is given. Roughly 8% stayed inconclusive and do not appear here. Calls follow the shape of the dose curve; as a rule, active = well fitted inhibition curve with a large enough effect; inconclusive = small, poorly fitted or top-dose-only effect, or effect the other way; inactive = flat fitted curve, though single readings scatter. Many of the other results were omitted from the sample, so actives are more common in it than they were.
# Test: VP16 counterscreen qHTS for inhibitors of ROR gamma transcriptional activity;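 also: Gal4-VP16 expression switched on by copper sulfate through the metallothionein promoter; nearly all actives have a fitted effect of over 50% in size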
# Conditions: Drosophila S2 Gal4-VP16 UAS-luciferase, luminescence, 20 h; series mostly up to 53.6 µM
# Potency is read from the fitted curve at half-maximal effect.
Compound,Potency,"activity, negative = inhibition"
CCCOc1ccc(-c2nc(N)n[nH]2)cc1,inactive,
COc1ccc(CCNC(=O)CS(=O)(=O)Cc2nc(-c3ccc(C)cc3)oc2C)cc1OC,inactive,
Cc1cccc(NC(=O)C(C)SCc2ccccc2)c1 (stereo unspecified),inactive,
COc1ccc(-n2c(=O)[nH]c3cc(C(=O)NCCc4ccc(OC)c(OC)c4)ccc3c2=O)c(OC)c1,inactive,
O=C(c1ccc(Cl)cc1)N1N=C(c2ccccn2)CC1(O)C(F)(F)F (stereo unspecified),4.47 µM (active),
O=C(Nc1cccc([N+](=O)[O-])c1)Nc1ccc(Cl)cn1,inactive,
CC(C)CCN(C(=O)c1csnn1)C(C(=O)NC1CCCC1)c1ccccc1 (stereo unspecified),inactive,
O=C(O)[C@@H]1CCCN1c1ncnc2sc3c(c12)CCC3,inactive,
COc1ccc(CCNC(=O)CN2C(=O)CCSc3ccccc32)c(OC)c1,inactive,
Cc1ccc2c(cnn2C(=O)CCC(=O)NC2CCCC2)c1,inactive,
NS(=O)(=O)c1ccc(CCNC(=S)Nc2ccc(S(N)(=O)=O)cc2)cc1,inactive,
CCN(CC(=O)Nc1cccc(S(N)(=O)=O)c1)Cc1nc2ccccc2c(=O)[nH]1,7.94 µM (active),
COc1ccc(Cn2c(=S)[nH]c3cc(C(=O)NCCCN4CCOCC4)ccc3c2=O)cc1,inactive,
CC(C)OCCCNC(=O)c1cc(Sc2ccc(F)cc2)nc2ccccc12,inactive,
C=CCNC(=S)NNC(=O)c1ccc(Br)o1,inactive,
COc1cc(NC(=O)C2=C(C)OCCS2)c(Cl)cc1C(=O)NCCN1CCN(C)CC1,inactive,
CCOc1ccc(N(C)Cc2cc(=O)oc3ccc(OC)cc23)cc1,inactive,
O=C(NCc1cccc(Cl)c1)C1CCC(=O)N(C2CC2)C1 (stereo unspecified),inactive,
CCCCCCC(O)(CCN1CCCCC1)c1ccccc1 (stereo unspecified),inactive,
CCn1c(CC(=O)Nc2ccccc2C)nnc1SCC(=O)NC1=NCCS1,inactive,
CCCCn1c(=S)[nH]c2ncccc2c1=O,3.55 µM (active),
N#Cc1ccc(C(=O)Nc2nc(-c3cccs3)c(C(=O)C(F)(F)F)s2)cc1,3.16 µM (active),

Compound,Potency,"activity, negative = inhibition"
CN(c1cccc(NC(=O)c2ccc(CN3CCc4ccccc4C3)cc2)c1)S(C)(=O)=O,inactive,
O=C(CN1CCCC1)Nc1sc2c(c1C(=O)Nc1ccccc1)CCCC2,10 µM (active),
CCCOc1ccc(Cc2c(O)nc(SC)[nH]c2=O)cc1C,inactive,
CCOC(=O)C1(O)CC(C)=NN1C(=O)c1cccc(Br)c1 (stereo unspecified),inactive,
c1ccc(-c2cn3c(n2)CCc2ccc4cccnc4c2-3)cc1,7.94 µM (active),
COc1ccc(C(=O)NC(=S)Nc2ccc(Cl)cn2)cc1OC,12.6 µM (active),
O=C(NNC(=S)Nc1ccccc1)c1cccc(S(=O)(=O)N2CCOCC2)c1,inactive,
Cc1c(CNCCc2ccccc2)c(C(=O)O)c(C)n1-c1ccccc1,inactive,
COc1cc(/C=C/C2=CC(C)(C)NC(=S)N2)cc(OC)c1OC,12.6 µM (active),
COc1ccc(N(Cc2ccc(N(C)C)cc2)C(=O)c2ccc(S(C)(=O)=O)cc2)cc1,inactive,
CCN1C(=S)N[C@@H](CCc2ccccc2)[C@H](C(=O)OC)[C@H]1C,inactive,
Cc1nn(Cc2ccc(C(=O)N3N=C(C(F)F)CC3(O)C(F)F)cc2)c(C)c1[N+](=O)[O-] (stereo unspecified),10 µM (active),
COc1cc2c(cc1OC)C(c1cccc([N+](=O)[O-])c1)=NCC2,inactive,
COc1cccc(-n2c(=S)[nH]c3c(oc4ccccc43)c2=O)c1,11.2 µM (active),
C/[N+]([O-])=C\c1ccc([N+](=O)[O-])o1,inactive,
CS(=O)(=O)Nc1cccc(C2=NN(C(=O)c3cccc(F)c3)C(c3cccs3)C2)c1 (stereo unspecified),inactive,
Cc1ccc(N2CCN(C(=O)c3cccs3)CC2)c(C)c1,inactive,
O=c1cc(-c2ccc(O)cc2)oc2c(-c3cc(-c4cc(=O)c5c(O)cc(O)cc5o4)ccc3O)c(O)ccc12,inactive,
COc1cccc(C(=O)Nc2ccc(N3CCN(C(=O)c4ccco4)CC3)cc2)c1,inactive,
CCC(C)c1ccccc1NC(=O)CN(C)CC(=O)Nc1ccccc1SC (stereo unspecified),inactive,
CN(C)c1ccc(/C=C2\NC(=S)N(Cc3ccccc3)C2=O)cc1,11.2 µM (active),
C/C(=N\Nc1nc(Nc2ccccc2)nc(N2CCOCC2)n1)c1cccs1,inactive,

Compound,Potency,"activity, negative = inhibition"
Cc1sc2nc(SCCO)n(-c3ccccc3)c(=O)c2c1C,inactive,
CC(=O)N1c2ccc(S(=O)(=O)N3CCC(C(=O)NC4CCCC(C)C4C)CC3)cc2CC1C (stereo unspecified),inactive,
O=C(CN1CCOC1=O)N1CCCC(Nc2ccc(F)c(F)c2)C1 (stereo unspecified),inactive,
CCC(NC(=O)c1cc(COc2ccc(F)c(F)c2)on1)c1ccncc1 (stereo unspecified),inactive,
O=C(Nc1ccccc1N1CCCCC1)c1cccc(F)c1,inactive,
NS(=O)(=O)c1ccc2nc(NC(=O)CS(=O)(=O)c3ccc(F)cc3)sc2c1,inactive,
Cc1csc(NC(=O)CSc2nnc(-c3cccnc3)o2)n1,inactive,
COc1cccc(-c2nc3n(n2)C(c2ccccc2Cl)C(C(N)=O)=C(C)N3)c1 (stereo unspecified),inactive,
CC(=O)c1ccc(S(=O)(=O)N(C)CCCC(=O)N(C)Cc2ccccc2F)cc1,inactive,
Cc1ccsc1C(=O)N/N=C/c1ccc([N+](=O)[O-])cc1,inactive,
CC1CCN(c2ccc(S(=O)(=O)Nc3cc(C(=O)O)cc(C(=O)O)c3)cc2[N+](=O)[O-])CC1,inactive,
COC(=O)c1ccc(NC(=S)NN2CCOCC2)cc1,inactive,
COC(=O)c1ccc(COc2ccc(/C=C/C(=O)c3ccc(OC)c(CSCC(=O)O)c3)cc2OC)cc1,inactive,
O=C(Nc1cccc(S(=O)(=O)Nc2ccc(Cl)cc2)c1)c1ccc2c(c1)OCCO2,0.794 µM (active),
CC(C)CC(O)C1CCN(C(=O)CCc2nnc(-c3ccc4c(c3)OCO4)o2)CC1 (stereo unspecified),inactive,
CNC(=O)C(NC(=O)c1ccccc1)=C(C)C,inactive,
O=C(OCC(=O)N1CCN(C(=O)c2ccco2)CC1)c1cccc(O)c1,inactive,
CSc1nc2ccccc2c(=O)n1Cc1ccc(F)cc1,,7.17% [at 10 µM] (inactive)
CCOc1cc(/C=N/Nc2cc(C)nc3ccc(C)cc23)ccc1O,inactive,
CCCCN(C)CCCNC(=O)c1cc(-c2cccs2)nc2ccccc12,inactive,
Oc1ccc(Br)cc1/C=N/Nc1ccccn1,10 µM (active),
CC(=O)Nc1ccc(S(=O)(=O)N(C)c2nc3ccccc3nc2Cl)cc1,inactive,

Compound,Potency,"activity, negative = inhibition"
Cc1noc(C)c1CCC(=O)N1CCCC(CO)(Cc2ccccc2)C1 (stereo unspecified),inactive,
COc1ccc(/C=C/c2c(-c3cccc(C)c3)oc3ccc(-c4ccc5c(c4)OCO5)cc23)cc1,inactive,
CCc1ccc(-c2nnn(Cc3nn[nH]n3)n2)cc1,inactive,
CN(CCO)c1ccc(/C=N/Nc2nncc3ccccc23)cc1,11.2 µM (active),
Cc1cccc([C@@H]2[C@@H]3C(=O)N(Cc4ccccc4)C(=O)[C@@H]3[C@]3(C)C(=O)N(c4ccc(Br)cc4)C(=O)N23)c1,inactive,
CCOC(=O)c1ccc2[nH]c3c(c2c1)CCCC3NC=O (stereo unspecified),inactive,
Cc1ccsc1C(=O)OCC(=O)c1cc(C)n(CC2CCCO2)c1C (stereo unspecified),7.08 µM (active),
Cc1cc2oc(=O)cc(CN3CCN(Cc4ccccc4)CC3)c2cc1C,inactive,
Cc1cc2nc(-c3ccc(NC(=O)c4cccnc4)cc3)oc2cc1C,inactive,
Cc1cc(-n2nc(C)cc2C)n2nc(C)c(-c3ccccc3)c2n1,inactive,
Nc1ncc(CN2CCCC(C(=O)Nc3ccc(-c4ccco4)cc3)C2)cn1 (stereo unspecified),inactive,
CC(C)(c1ccccc1)c1ccc(OCCN2CCCC2)cc1,inactive,
Cc1c(C(=O)N/N=C/c2ccccc2)[nH]c2c([N+](=O)[O-])cccc12,inactive,
N#Cc1cccc(CN2CCC(=O)N([C@H](CO)c3ccccc3)CC2)c1,inactive,
Cc1nc2ccc(C(=O)N/N=C/c3ccc(O)cc3)cc2[nH]1,inactive,
CCCCNC(=O)c1ccc(-n2c(=S)[nH]c3ccccc3c2=O)cc1,inactive,
CCOc1cc(C2/C(=C(/O)c3ccc(S(=O)(=O)N4CCCCC4)cc3)C(=O)C(=O)N2CCOC)ccc1O (stereo unspecified),inactive,
CCc1nn(CCCC(=O)Nc2ccc(C)c(C)c2)c(=O)c2cc3occc3n12,inactive,
CN(CC(=O)NCc1ccc(Cl)cc1)S(=O)(=O)c1cccs1,inactive,
CC(=O)Nc1ccc(NC(=O)C(C)OC(=O)c2ccccc2C(=O)c2ccc(Cl)c([N+](=O)[O-])c2)cc1 (stereo unspecified),inactive,
Cc1ccc(N(C(=O)c2snc(C(N)=O)c2N)C(C(=O)NCC2CCCO2)c2c[nH]c3ccccc23)cc1 (stereo unspecified),inactive,
CCC1Oc2ccccc2N(CC(=O)NCCCN2CCN(CC)CC2)C1=O (stereo unspecified),inactive,

Compound,Potency,"activity, negative = inhibition"
Cc1ccc(S(=O)(=O)Oc2ccc(/C=N/NC(=O)c3ccncc3)cc2)cc1,inactive,
O=C(/C=C/c1ccc(F)cc1)NCCNC(=O)/C=C/c1ccc(F)cc1,inactive,
Cc1ccc(O)c(CNc2nc3ccccc3[nH]2)c1,inactive,
O=C(/C=C/c1ccc(Cl)c([N+](=O)[O-])c1)c1cccnc1,inactive,
O=C(N/N=C/c1cccc([N+](=O)[O-])c1)c1ccncc1,inactive,
Cc1ccc(C)c(N2CCN(S(=O)(=O)c3c(C)[nH]c(C)c3C(=O)N3CCCC3)CC2)c1,inactive,
CCc1ccc(Oc2coc3cc(O)ccc3c2=O)cc1,inactive,
CCCN1C2CCCC1CC(NC(=O)NC13CC4CC(CC(C4)C1)C3)C2 (stereo unspecified),inactive,
COC(=O)c1cccc(C(=O)N2CCC(CCC(=O)NCc3ccc(F)cc3)CC2)c1,inactive,
OC(c1nc2ccccc2[nH]1)C(O)C(O)C(O)c1nc2ccccc2[nH]1 (stereo unspecified),inactive,
COc1ccc(Cc2nc3ccc(C(=O)NCC4CCOCC4)cc3o2)cc1OC,inactive,
O=c1[nH]c(N2CCN(Cc3ccc4c(c3)OCO4)CC2)nc2c1CCCC2,inactive,
CCOC(=O)c1c(S(=O)(=O)Nc2cccc(Cl)c2)c(C)n(C)c1C,inactive,
C/C(=N/NC(=S)Nc1ccccc1)c1ccc2c(c1)OCO2,4.47 µM (active),
Cc1cc(C(=O)NC2CC(C)(C)Cc3c2cnn3-c2ccccc2)n[nH]1 (stereo unspecified),inactive,
O=C(NCCc1c[nH]c2ccccc12)c1cccc(Br)c1,inactive,
Cn1c(=O)c2c(SCC(=O)NCC3CCCO3)nc(CC(C)(C)C)nc2n(C)c1=O (stereo unspecified),inactive,
CC(C)c1ccc(NC2CCCN(C(=O)c3ccncc3)C2)cc1 (stereo unspecified),1.58 µM (active),
